Source: PubChem BioAssay (NCI)
This is part of a sample that, as a whole, favours compounds with a hit. Of some 83,000 tested, about 20% had one in any assay.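 Note: values are percent growth. 100 is the growth of untreated cells, values between 100 and 0 indicate rising inhibition; between -100 and 0 indicates cell death.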 Unmarked numbers belong to inactive results. Active and inactive are the calls of the source. How the source made its calls: active means growth percent below 10; inactive means the rest.

What was measured:
Experiment in all cases: NCI-60 one-dose screen, 48 h (100 = growth as untreated, 0 = no growth, -100 = all killed)
Conditions in all cases: 10 µM unless noted
NCI-H23 lung = tested on: NCI-H23 lung
NCI-H322M lung = tested on: NCI-H322M lung
HOP-62 NSCLC = tested on: HOP-62 NSCLC
NCI-H460 lung = tested on: NCI-H460 lung
HOP-92 NSCLC = tested on: HOP-92 NSCLC
NCI-H522 lung = tested on: NCI-H522 lung
A549/ATCC NSCLC = tested on: A549/ATCC NSCLC
786-0 renal = tested on: 786-0 renal
COLO 205 colon = tested on: COLO 205 colon
DU-145 prostate = tested on: DU-145 prostate
K-562 leukemia = tested on: K-562 leukemia
MALME-3M melanoma = tested on: MALME-3M melanoma
MDA-MB-231 breast = tested on: MDA-MB-231 breast
RXF 393 renal = tested on: RXF 393 renal
SF-268 CNS = tested on: SF-268 CNS
SF-295 CNS = tested on: SF-295 CNS
SF-539 CNS = tested on: SF-539 CNS
UACC-257 melanoma = tested on: UACC-257 melanoma
M14 melanoma = tested on: M14 melanoma
HCT-15 colon = tested on: HCT-15 colon

SMILES | growth (NCI-H23 lung) | growth (NCI-H322M lung) | growth (HOP-62 NSCLC) | growth (NCI-H460 lung) | growth (HOP-92 NSCLC) | growth (NCI-H522 lung) | growth (A549/ATCC NSCLC) | growth (786-0 renal) | growth (COLO 205 colon) | growth (DU-145 prostate) | growth (K-562 leukemia) | growth (MALME-3M melanoma) | growth (MDA-MB-231 breast) | growth (RXF 393 renal) | growth (SF-268 CNS) | growth (SF-295 CNS) | growth (SF-539 CNS) | growth (UACC-257 melanoma) | growth (M14 melanoma) | growth (HCT-15 colon)
O=NN(C(=O)NC1CCC(C(=O)O)CC1)C1CCC(C(=O)O)CC1 (stereo not given) | 106% | 107% | 104% | 107% | 98.8% | 98.7% | 106% | 107% | 115% | 112% | 95% | 104% | 103% | 106% | 107% | 107% | 103% | 96.7% | 104% | 96.3%
Nc1ncnc(N)c1NC(=O)c1ccc(OCc2ccccc2)cc1 | 105% | 100% | 104% | 107% | 106% | 91.3% | 103% | 104% | 103% | 111% | 105% | 102% | 104% | 107% | 104% | 103% | 95.5% | 104% | 108% | 99.5%
Oc1c(CN2CCN(c3ccccc3F)CC2)cc(Br)c2cccnc12 | 44.6% | 16.7% | -75% (active) | -73.1% (active) | -5.84% (active) | -65% (active) | -65% (active) | -83.5% (active) | -8.74% (active) | -32% (active) | 1.01% (active) | -58.2% (active) | -33.5% (active) | -57.5% (active) | 0.474% (active) | -72.5% (active) | -90.5% (active) | 11.3% | -3.56% (active) | -4.53% (active)
CC(C)[C@H](NC(=O)Cn1cc(C(=O)O)nn1)C(=O)O | 97.3% | 99.9% | 108% | 106% | 99.2% | 104% | 97% | 104% | 119% | 114% | 118% | 101% | 97.6% | 112% | 115% | 93% | 105% | 99.6% | 108% | 100%
O=c1oc2ccc(F)cc2c(=O)n1-c1ccc(I)cc1F | 2.97% (active) | 8.02% (active) | -3.36% (active) | 3.08% (active) | -17.6% (active) | -15.8% (active) | 5.88% (active) | 0.0953% (active) | 53.9% | 14.8% | 7.88% (active) | -22.1% (active) | -25.4% (active) | -1.5% (active) | 12.2% | -40% (active) | 3.66% (active) | -14.8% (active) | 3.58% (active) | 5.2% (active)
O=c1c(-c2nc3ccccc3[nH]2)cc2ccccc2n1Cc1cn(Cc2ccc(F)cc2)nn1 | 23.5% | 19.4% | 21.4% | -10.7% (active) | 34.9% | 19.5% | 11.4% | -23.2% (active) | 18.2% | -23.5% (active) | 17.7% | 12.8% | 4.33% (active) | -25.5% (active) | 29.4% | 1.67% (active) | -55.9% (active) | 49.9% | -20.7% (active) | 16.9%
O=c1oc2ccc(F)cc2c(=O)n1-c1ccc(F)cc1F | 11.4% | 36.7% | 30.5% | 14.7% | -29% (active) | -8.1% (active) | 15.2% | 73.1% | 93.9% | 28.3% | 15.7% | -6.02% (active) | 51.1% | 33.5% | 15% | 37.9% | 18.5% | 17.5% | 29% | 23.3%
COc1ccc(-c2nc(-c3ccccn3)c(-c3ccccn3)n2CC(C)C)cc1OC1CCCC1 | 31.2% | 9.32% (active) | 28.3% | 5.25% (active) | 35.2% | 20.8% | 8.04% (active) | 24.5% | 12.1% | 28.7% | 10.4% | 16.5% | 30.8% | 19.3% | 19% | 8.48% (active) | 39% | 28.8% | 20.9% | 33.9%
O=c1[nH]nnc2c1ncn2C1OC(CO)C(O)C1O (stereo not given) | 63.3% | 71.1% | 66.7% | 33.1% | 35.7% | 58% | 49.7% | 54.4% | 34.4% | 26.8% | 31.5% | 57.5% | 55.2% | 80.7% | 67.6% | 20.2% | 67.2% | 65.2% | 36.2% | 66.5%
Cc1cc2c(c(C)c1Cl)C(=O)/C(=C/c1cccc([N+](=O)[O-])c1)O2 | 90.3% | 98.7% | 107% | 101% | 114% | 80.6% | 89.6% | 101% | 123% | 104% | 99.9% | 97.1% | 92.7% | 107% | 100% | 95.1% | 95% | 88.2% | 98.9% | 99.7%
Cc1ccc(Cn2c(N3CCC(C(=O)NCc4cccs4)CC3)nc3ccccc32)cc1 | 85.2% | 114% | 85% | 82.5% | 73.9% | 107% | 95% | 89.1% | 96.9% | 72.8% | -42.9% (active) | 63.6% | 71.3% | 80.7% | 72.3% | 97% | 88% | 119% | 31.5% | 87%
N#Cc1c(N)nc2c(c1N)C(c1ccc(F)cc1)c1ccc(N)cc1O2 (stereo not given) | 117% | 150% | 113% | 110% | 97.2% | 86.4% | 101% | 92.3% | 124% | 110% | 104% | 136% | 118% | 92.3% | 105% | 83.1% | 103% | 102% | 111% | 100%
CCOC(=O)c1sc(-c2ccc(OS(=O)(=O)c3ccccc3[N+](=O)[O-])c(C=O)c2)nc1C | 50.6% | 58.4% | 117% | 91.2% | 65.6% | 18.8% | 82.3% | 80.3% | 117% | 78.1% | 12.8% | 37.8% | 84% | 108% | 46.6% | 107% | 76.6% | 49.5% | 5.91% (active) | 6.3% (active)
COC(=O)/C(CCC=C(C)C)=C1\[C@@H](OC(C)=O)C[C@@]2(C)[C@H]1C[C@@H](O)[C@H]1[C@@]3(C)CC[C@H](NCCCNCCCCNCCCN)[C@@H](C)[C@@H]3CC[C@@]12C | 61.4% | 67.9% | 52.1% | 19.4% | 52.6% | 93.7% | 62.1% | 44.8% | 21.6% | 70.5% | 33.4% | 47.2% | 56% | 75.8% | 81.3% | 41.9% | 66% | 91.9% | 40% | 76.8%
